From PubChem BioAssay (EPA / NIEHS)
Results filed as inconclusive are left out. Active and inactive are the calls of the source. How the source made its calls, unless noted: active means hit-call score of the fitted dose curve at least 0.9, where 1 is the maximum; inactive means score below 0.9.

Key:
[1] = ACEA_ER_80hr: ACEA Biosciences xCELLigence Real-Time Cell Analysis on Estrogen Receptor Agonism for Proliferation (AID 2282667; active means hit-call score of the fitted dose curve at least 0.9, where 1 is the maximum); settings: T47D proliferation, impedance (xCELLigence), 80 h
Method in brief: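 Estrogen-driven proliferation is captured as electrode impedance in T47D cells 80 h after compound addition. Test articles ran at 8 concentrations, 1:4 dilutions from 100 uM final, in two replicate plates.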

[2] = ATG_CRE_CIS: Attagene CIS-FACTORIAL HepG2 Assay for human cAMP Responsive Element (CRE) binding protein 3 (AID 2282926); settings: HepG2 CRE cis-reporter, Attagene multiplexed mRNA; actives raise or lower the signal
Method in brief: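 Liver-derived HepG2, transfected with a CRE-containing reporter panel, exposed 24 h; transcript levels sized and quantified by capillary electrophoresis of labelled amplicons; signal changes either way referenced to vehicle.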

[3] = molecular target: CCAAT/enhancer-binding protein beta (Homo sapiens) (UniProt P17676); experiment: ATG_C_EBP_CIS: Attagene CIS-FACTORIAL HepG2 Assay for human CCAAT/Enhancer Binding Protein (C/EBP) beta (AID 2282927); settings: HepG2 Attagene cis-factorial transcription factor reporter; actives raise or lower the signal
Chain of CCAAT/enhancer-binding protein beta (Homo sapiens) (P17676 whole entry, looked up): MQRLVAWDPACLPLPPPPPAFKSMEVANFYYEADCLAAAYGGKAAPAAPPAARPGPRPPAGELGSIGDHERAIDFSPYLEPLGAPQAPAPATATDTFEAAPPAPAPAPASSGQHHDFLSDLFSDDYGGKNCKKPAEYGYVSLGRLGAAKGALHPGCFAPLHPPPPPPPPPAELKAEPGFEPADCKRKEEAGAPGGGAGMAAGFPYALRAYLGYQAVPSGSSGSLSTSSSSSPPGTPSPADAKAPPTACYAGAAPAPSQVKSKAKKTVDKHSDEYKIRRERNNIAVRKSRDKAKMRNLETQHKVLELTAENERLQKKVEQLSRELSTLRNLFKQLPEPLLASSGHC
Method in brief: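 RT-PCR/capillary electrophoresis fluorescence of reporter mRNA, 24 h post-dose, in HepG2 cells carrying transfected cis-promoter reporter units. Bidirectional curve fitting against DMSO baseline captures gain or loss of signal.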

[4] = ATG_CMV_CIS: Attagene CIS-FACTORIAL HepG2 Assay for human CMV (Internal Marker) (AID 2282928); settings: HepG2 CMV promoter reporter, transcription factor profiling; actives raise or lower the signal;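 further: endpoint acts as a background internal control marker rather than a target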
Method in brief: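 Reporter transcripts from transfected HepG2 cells are isolated after 24 h of chemical dosing, reverse-transcribed and amplified. Fragments labeled with 6-FAM are cut with HpaI and quantified by capillary electrophoresis; DMSO defines baseline.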

[5] = ATG_DR4_LXR_CIS: Attagene CIS-FACTORIAL HepG2 Assay for human Liver X Receptor (LXR), DR4 submotif (AID 2282929); settings: HepG2 Attagene DR4 cis-reporter, mRNA transcription; actives raise or lower the signal
Method in brief: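 Fluorescence intensity of labelled reporter cDNA fragments, separated by capillary electrophoresis, gives the signal. HepG2 cells bearing cis-regulated reporter constructs were treated 24 h; activity fitted bidirectionally relative to DMSO negative control.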

[6] = molecular target: Aryl hydrocarbon receptor (Homo sapiens) (UniProt P35869); experiment: ATG_Ahr_CIS: Attagene CIS-FACTORIAL HepG2 Assay for human Aryl Hydrocarbon Receptor (Ahr) (AID 2282930); settings: HepG2 AhR cis-factorial reporter transcription; actives raise or lower the signal
Chain of Aryl hydrocarbon receptor (Homo sapiens) (P35869 whole entry, looked up): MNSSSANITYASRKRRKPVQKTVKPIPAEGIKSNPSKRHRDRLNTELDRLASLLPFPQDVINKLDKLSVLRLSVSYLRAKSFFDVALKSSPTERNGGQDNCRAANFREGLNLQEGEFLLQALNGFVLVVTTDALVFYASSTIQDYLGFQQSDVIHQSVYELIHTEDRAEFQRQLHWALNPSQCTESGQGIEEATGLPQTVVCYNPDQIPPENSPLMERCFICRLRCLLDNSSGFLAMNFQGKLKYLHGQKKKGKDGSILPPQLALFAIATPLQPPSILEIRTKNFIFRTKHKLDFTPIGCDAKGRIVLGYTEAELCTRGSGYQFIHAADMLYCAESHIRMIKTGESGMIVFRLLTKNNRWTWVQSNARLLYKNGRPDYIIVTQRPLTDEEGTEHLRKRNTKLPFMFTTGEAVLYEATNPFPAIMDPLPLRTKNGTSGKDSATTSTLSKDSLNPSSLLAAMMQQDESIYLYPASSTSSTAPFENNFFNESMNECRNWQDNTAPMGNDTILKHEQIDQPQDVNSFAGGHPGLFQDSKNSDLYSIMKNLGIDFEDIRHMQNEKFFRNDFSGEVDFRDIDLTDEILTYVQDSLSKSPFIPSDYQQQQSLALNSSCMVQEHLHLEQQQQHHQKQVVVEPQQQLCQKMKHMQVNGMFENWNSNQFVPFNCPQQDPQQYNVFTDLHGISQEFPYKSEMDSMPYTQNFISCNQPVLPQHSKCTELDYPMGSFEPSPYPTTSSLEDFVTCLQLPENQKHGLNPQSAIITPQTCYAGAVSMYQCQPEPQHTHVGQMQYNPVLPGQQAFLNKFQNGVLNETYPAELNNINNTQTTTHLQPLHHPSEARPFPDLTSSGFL
Method in brief: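 HepG2 cells transiently transfected with cis-element-driven multiplexed reporter transcription units; endogenous transcription factor activity measured as reporter mRNA 24 h after dosing. RT-PCR, 6-FAM labelling, HpaI digestion, capillary electrophoresis; bidirectional fitting versus DMSO baseline.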

[7] = ATG_AP_1_CIS: Attagene CIS-FACTORIAL HepG2 Assay for human Activator Protein 1 (AP-1) (AID 2282931); settings: HepG2 Attagene cis-factorial AP-1 reporter mRNA; actives raise or lower the signal
Method in brief: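 Multiplexed HepG2 reporter assay, 24 h dosing. mRNA induction detected by RT-PCR plus capillary electrophoresis. Activity fitted in both directions against DMSO.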

[8] = ATG_BRE_CIS: Attagene CIS-FACTORIAL HepG2 Assay for human Bone Morphogenetic Protein (BMP) Response Element (BRE) (AID 2282933); settings: HepG2 BMP response element reporter, Attagene transcription factor profiling; actives raise or lower the signal
Method in brief: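 Transient MRTU transfection of human HepG2 liver cells; 24 h compound treatment; total RNA isolated, reverse-transcribed, PCR-amplified, 6-FAM labelled, HpaI-cut, capillary electrophoresis. DMSO = negative control/baseline, bidirectional fit.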

[9] = molecular target: Retinoic acid receptor alpha (Homo sapiens) (UniProt P10276); experiment: ATG_DR5_RAR_CIS: Attagene CIS-FACTORIAL HepG2 Assay for human Retinoic Acid Receptor Alpha (RARE), DR5 submotif (AID 2282934); settings: HepG2 Attagene cis-factorial RARE DR5 reporter, mRNA; actives raise or lower the signal
Chain of Retinoic acid receptor alpha (Homo sapiens) (P10276 whole entry, looked up): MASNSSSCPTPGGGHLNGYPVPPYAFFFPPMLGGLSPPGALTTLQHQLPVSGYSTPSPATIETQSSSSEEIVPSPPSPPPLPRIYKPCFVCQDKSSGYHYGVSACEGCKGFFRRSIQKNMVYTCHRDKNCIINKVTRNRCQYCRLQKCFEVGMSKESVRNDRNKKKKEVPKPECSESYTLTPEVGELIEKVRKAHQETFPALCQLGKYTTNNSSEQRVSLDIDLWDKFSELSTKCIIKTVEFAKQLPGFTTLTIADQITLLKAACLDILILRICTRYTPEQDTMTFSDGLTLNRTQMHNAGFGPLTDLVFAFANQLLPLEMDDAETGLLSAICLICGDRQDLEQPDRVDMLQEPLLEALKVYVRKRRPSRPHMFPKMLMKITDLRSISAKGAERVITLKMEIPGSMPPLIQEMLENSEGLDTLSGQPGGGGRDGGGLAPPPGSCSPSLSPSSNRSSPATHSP
Method in brief: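 HepG2 cells transiently transfected with multiplexed reporter units under cis (DR5 RARE) promoters, so endogenous transcription factor activity is measured. After 24 h compound exposure, reporter mRNA is quantified by RT-PCR with fluorescent labelling and capillary electrophoresis; bidirectional fitting versus DMSO.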

[10] = molecular target: Transcription factor E2F1 (Homo sapiens) (UniProt Q01094); experiment: ATG_E2F_CIS: Attagene CIS-FACTORIAL HepG2 Assay for human E2F Transcription Factor 1 (AID 2282935); settings: HepG2 Attagene cis-reporter, E2F reporter RNA transcripts; actives raise or lower the signal
Chain of Transcription factor E2F1 (Homo sapiens) (Q01094 whole entry, looked up): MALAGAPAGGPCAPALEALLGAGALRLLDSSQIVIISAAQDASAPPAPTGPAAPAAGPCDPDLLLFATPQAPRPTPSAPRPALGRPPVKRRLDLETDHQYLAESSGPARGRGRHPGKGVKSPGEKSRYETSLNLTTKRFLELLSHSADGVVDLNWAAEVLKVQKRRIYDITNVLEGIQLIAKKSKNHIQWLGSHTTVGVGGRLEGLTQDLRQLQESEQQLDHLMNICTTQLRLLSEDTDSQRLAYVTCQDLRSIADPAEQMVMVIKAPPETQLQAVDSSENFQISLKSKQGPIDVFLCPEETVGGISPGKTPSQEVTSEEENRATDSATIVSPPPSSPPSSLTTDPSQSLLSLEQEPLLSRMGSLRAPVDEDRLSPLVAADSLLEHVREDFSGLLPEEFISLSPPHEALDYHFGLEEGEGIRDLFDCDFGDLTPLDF
Method in brief: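 In this cis-factorial format, endogenous factor activity drives transfected reporters in HepG2; transcripts collected at 24 h are quantified by fluorescence after RT-PCR and capillary separation.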

[11] = ATG_EGR_CIS: Attagene CIS-FACTORIAL HepG2 Assay for human Early Growth Response 1 (EGR1) (AID 2282938); settings: HepG2 Attagene CIS-FACTORIAL EGR reporter mRNA; actives raise or lower the signal
Method in brief: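 Activity is taken as induction or loss of reporter mRNA versus DMSO, fitted bidirectionally. Transcripts from cis-regulated reporter units in transiently transfected HepG2 were measured after 24 h by RT-PCR with capillary electrophoresis.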

[12] = ATG_M_19_CIS: Attagene CIS-FACTORIAL HepG2 Assay for M19 Transcription Factor (Internal Marker) (AID 2282939); settings: HepG2 Attagene CIS-FACTORIAL M19 internal marker reporter; actives raise or lower the signal
Method in brief: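 Transfect HepG2 with MRTU reporter library → dose chemical, 24 h → isolate total RNA, reverse-transcribe with oligo(dT) → PCR, 6-FAM label, HpaI cut (2 h, 37 C) → capillary electrophoresis. Bidirectional fit vs DMSO.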

[13] = ATG_ERE_CIS: Attagene CIS-FACTORIAL HepG2 Assay for Estrogen Response Element (ERE) (AID 2282940); settings: HepG2 ERE cis-reporter, Attagene RNA transcript; actives raise or lower the signal
Method in brief: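 Transient MRTU transfection of human HepG2; cis-element promoters; 24 h dosing; total RNA → RT (oligo dT) → PCR → 6-FAM primer extension → HpaI digest → CE fluorescence. Bidirectional fit, DMSO baseline.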

[14] = ATG_Ets_CIS: Attagene CIS-FACTORIAL HepG2 Assay for human Erythroblast Transformation Specific (ETS) (AID 2282941); settings: HepG2 ETS cis-reporter transcription, actives raise or lower the signal
Method in brief: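 Bidirectional fit versus DMSO of reporter mRNA signal, detected by RT-PCR and capillary electrophoresis in HepG2 cells transiently transfected with cis-element reporters and dosed 24 h.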

[15] = molecular target: Hepatocyte nuclear factor 3-beta (Homo sapiens) (UniProt Q9Y261); experiment: ATG_FoxA2_CIS: Attagene CIS-FACTORIAL HepG2 Assay for human Forkhead box A2 (FOXA2) (AID 2282942); settings: HepG2 cis-reporter transcription factor activity, 24 h; actives raise or lower the signal
Chain of Hepatocyte nuclear factor 3-beta (Homo sapiens) (Q9Y261 whole entry, looked up): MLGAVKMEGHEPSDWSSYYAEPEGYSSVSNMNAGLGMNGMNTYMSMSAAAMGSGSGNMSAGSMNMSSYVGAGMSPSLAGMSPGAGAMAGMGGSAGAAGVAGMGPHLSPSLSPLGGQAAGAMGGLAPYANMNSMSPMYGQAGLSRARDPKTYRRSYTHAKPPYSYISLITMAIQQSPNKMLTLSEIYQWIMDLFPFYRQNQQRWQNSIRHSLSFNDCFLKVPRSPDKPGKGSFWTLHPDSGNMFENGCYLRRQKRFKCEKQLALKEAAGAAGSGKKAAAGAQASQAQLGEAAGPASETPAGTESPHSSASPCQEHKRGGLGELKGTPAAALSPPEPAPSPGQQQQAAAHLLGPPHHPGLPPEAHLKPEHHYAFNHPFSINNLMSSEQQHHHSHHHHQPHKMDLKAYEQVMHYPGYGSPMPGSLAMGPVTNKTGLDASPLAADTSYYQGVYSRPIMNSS
Method in brief: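 Reporter transcript induction is measured by fluorescence after capillary electrophoresis of RT-PCR products from HepG2 cells exposed 24 h. Cis-regulated reporter units report endogenous factor activity; curves fitted both directions against DMSO.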

[16] = ATG_FoxO_CIS: Attagene CIS-FACTORIAL HepG2 Assay for human Forkhead box O (FoxO) (AID 2282943); settings: HepG2 Attagene cis-reporter, FoxO element, mRNA; actives raise or lower the signal
Method in brief: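 HepG2 cells transiently transfected with cis-promoter-driven multiple reporter transcription units; 24 h after chemical dosing, reporter mRNA quantified by RT-PCR, fluorescent primer extension, HpaI digestion and capillary electrophoresis. Bidirectional fitting versus DMSO baseline.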

[17] = ATG_GATA_CIS: Attagene CIS-FACTORIAL HepG2 Assay for human GATA Binding Protein (AID 2282944); settings: HepG2 GATA cis-element reporter, Attagene multiplex mRNA; actives raise or lower the signal
Method in brief: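 Transient MRTU transfection, HepG2, 24 h compound exposure. Total RNA → oligo(dT) RT → PCR → 6-FAM primer extension → HpaI cut → CE. Bidirectional fit vs DMSO.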

[18] = ATG_M_61_CIS: Attagene CIS-FACTORIAL HepG2 Assay for M61 Transcription Factor (Internal Marker) (AID 2282937); settings: HepG2 Attagene CIS-FACTORIAL M61 internal marker reporter; actives raise or lower the signal
Method in brief: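 Endogenous transcription factor activity in HepG2 is read through transiently transfected cis-element reporter units. After 24 h dosing, RNA undergoes reverse transcription, PCR and primer extension with 6-FAM before capillary electrophoresis; DMSO-referenced bidirectional fit.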

[19] = ATG_AP_2_CIS: Attagene CIS-FACTORIAL HepG2 Assay for human Activator Protein 2 (AP-2) (AID 2282932); settings: HepG2 AP-2 cis-reporter, Attagene transcription factor profiling; actives raise or lower the signal
Method in brief: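 Assay in transfected HepG2 with promoter-regulated reporters, 24 h incubation after dosing. Signal is reporter mRNA fluorescence (RT-PCR, capillary electrophoresis), analysed for both increases and decreases relative to DMSO controls.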

[20] = ATG_E_Box_CIS: Attagene CIS-FACTORIAL HepG2 Assay for human Enhancer Box (E-box) (AID 2282936); settings: HepG2 E-box cis-reporter transcription, actives raise or lower the signal
Method in brief: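 Measured 24 h post-dosing in HepG2 cells transfected with multiple cis-regulated reporter units, signal being reporter mRNA induction detected by fluorescent RT-PCR with capillary electrophoresis; gain or loss fitted against DMSO.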

Measured: AC50

CC(=O)OC1CCCCC1C(C)(C)C (centres undefined)
not listed: [18] | [19] | [20]
inactive: all other assays above

C=C(C)[C@@H]1CC=C(C)CC1
not listed: [9] | [16] | [17] | [19] | [20]
inactive: all other assays above

CC(C)(O)Cc1ccccc1
not listed: [7] | [17]
inactive: all other assays above

CC(C)(C)N
not listed: [7]
inactive: all other assays above

C1CNCCN1
not listed: [7] | [17] | [18] | [19]
inactive: all other assays above

O=C(O)/C=C/c1ccccc1
active: [1] 2.06 µM | [13] 42.5 µM
not listed: [9] | [19]
inactive: all other assays above

O=C(O)C(F)(F)C(F)(F)C(F)(F)C(F)(F)C(=O)O
not listed: [7] | [16] | [18]
inactive: all other assays above

CC(C)c1ccc2ncccc2c1
active: [4] 53.5 µM
not listed: [7]
inactive: all other assays above
